Rows were chosen to be rich in hits. Some 7.5% of all compounds tested hit in one or more screens of this group.
VACV Venus inh – inhibitors of vaccinia virus (Venus reporter) | Vaccinia virus Venus reporter expression, fluorescence | Potency, µM (doses to about 36.5 µM), for the others: at the highest dose activity change, negative = inhibition, hits mostly inhibitors | 0.46% of 330,000 active | AID 720580; calls by dose curve; tested in A549 cells; also: potency is read from the fitted curve at half-maximal effect; nearly all actives have a fitted effect of over 30% in size
Vaccinia mCherry – vaccinia inhibition (mCherry reporter). Vaccinia virus mCherry reporter infection, fluorescence. AID 720579. Potency, µM (titrated, usually from 36.5 µM), without a hit: at the highest dose activity change, negative = inhibition, actives largely listed as inhibitors. 0.63% of 310,000 active; calls by dose curve; tested in A549 cells; also: potency is read from the fitted curve at half-maximal effect; nearly all actives have a fitted effect of over 35% in size
FMDV inh – antivirals against foot and mouth disease virus. FMDV antiviral cell-based qHTS. Potency, µM (titrated, usually from 57.9 µM), inactives show at the highest dose activity change, negative = inhibition, usual class: inhibitors. 1.2% of 410,000 active. AID 1159524; calls by dose curve; tested in HEK293T cells; also: read-out not given here; potency is read from the fitted curve at half-maximal effect; nearly all actives have a fitted effect of over 45% in size
HCV inh – inhibitors of hepatitis C virus infection. Potency, µM (top dose mostly 41.8 µM), without a hit: at the highest dose activity change, negative = inhibition, hits mostly inhibitors. AID 651820. 3.4% of 340,000 active. Huh7.5.1 HCVcc-Cre infection, luciferase reporter, 44 h; also: potency is read from the fitted curve at half-maximal effect
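HCVcc-Cre virus at an moi near 0.5 was added right after compound to cells cultured 4 h from seeding (1,000 cells/well). Luciferase activity was determined 44 h later, 15 min after substrate addition at RT.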
FBPA Giardia inh – Giardia lamblia aldolase inhibition; Potency, µM (titrated, usually from 59.6 µM), for the others: at the top dose activity, negative = inhibition, most hits filed as inhibitors; A8B2U2; purified Giardia FBPA; AID 2451; 0.71% of 290,000 active; also: potency is read from the fitted curve at half-maximal effect; nearly all actives have a fitted effect of over 55% in size
Target sequence (A8B2U2 whole entry, looked up): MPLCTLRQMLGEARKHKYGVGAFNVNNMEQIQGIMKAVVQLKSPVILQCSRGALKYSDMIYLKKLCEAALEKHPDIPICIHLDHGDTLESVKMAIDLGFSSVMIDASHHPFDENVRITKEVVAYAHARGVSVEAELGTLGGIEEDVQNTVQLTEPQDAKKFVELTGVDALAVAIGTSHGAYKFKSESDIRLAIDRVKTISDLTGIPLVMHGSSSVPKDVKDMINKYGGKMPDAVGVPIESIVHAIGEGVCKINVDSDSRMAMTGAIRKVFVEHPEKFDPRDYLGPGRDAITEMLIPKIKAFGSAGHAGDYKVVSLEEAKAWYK
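40 nM FBPA preincubated 10 min at RT with compound (up to 57.5 uM final), then substrate plus GAPDH/TPI/NAD/arsenate coupling and diaphorase/resazurin added. Fluorescence read after 20 min at RT, 525/598 nm.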
HCMV antiviral – inhibitors of human cytomegalovirus; HFF cells, HCMV-luciferase reporter, 72 h; hits give low values; activity change, negative = inhibition, % at 57.5 µM; AID 1259415; 4.5% of 410,000 active; in the data active = activity change below about -60%; inconclusive = no clear call, values can overlap the other calls; inactive = above about -39%
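Screen run at 2 compound doses on HFFs infected with reporter HCMV, MOI 1 PFU/cell. Luciferase activity from cell lysates at 72 h post infection gave inhibition relative to buffer-only and Salinomycin wells.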
The depositor's hits bear a star; ! = not confirmed by another sample; [ ] = remark or other dose. Unless noted, calls follow the shape of the dose curve; as a rule, active = well fitted curve in the direction sought with a large enough effect; inconclusive = small, poorly fitted or top-dose-only effect, or another doubt; inactive = no such curve, though single readings can be large; an effect the other way counts as inactive or inconclusive. % is scaled to controls: 0 for no effect and ±100 for the full control effect.

What do the screens show for `Cc1ccc(S(=O)(=O)N(C)CCCC(=O)Nc2ccncc2)cc1`?
VACV Venus inh: -24%; Vaccinia mCherry: -11%; FMDV inh: inconclusive; HCV inh: 5.6µM*; FBPA Giardia inh: 4%; HCMV antiviral: -32

What do the screens show for `COc1ccc2c(c1)c1nc3n(c(=O)c1n2CC(=O)Nc1cc(C)[nH]n1)CCS3`?
FBPA Giardia inh: 0%; HCMV antiviral: -85*

How did CCN(c1ccccc1)S(=O)(=O)c1ccc(NC(=O)c2nc(SC)ncc2Cl)cc1 do in these assays?
VACV Venus inh: -7%; Vaccinia mCherry: -29%; FMDV inh: -25%; HCMV antiviral: -86*

How did Cc1ccc2c(c1)nnn2C1CCN(S(=O)(=O)c2cccc(S(=O)(=O)N(C)C)c2)CC1 do in these assays?
VACV Venus inh: -24%; Vaccinia mCherry: -25%; FMDV inh: 18µM*; HCV inh: 10µM*; FBPA Giardia inh: 7%; HCMV antiviral: -31

How did O=C(NCc1ccc(C(F)(F)F)cc1)c1ccc(-c2ccc(F)c(F)c2)c2ccoc12 do in these assays?
VACV Venus inh: -5%; Vaccinia mCherry: inactive; FMDV inh: -24%; HCMV antiviral: 1

What do the screens show for `Cc1cc(NC(=O)CSc2nnc(C)n2C)no1`?
VACV Venus inh: 6%; Vaccinia mCherry: -8%; FMDV inh: 0%; HCV inh: 21%; HCMV antiviral: 32

Results for CCCOc1ccc(F)cc1-c1cc(C(=O)Nc2ccc(OC)c(OC)c2)[nH]n1 ?
VACV Venus inh: -27%; Vaccinia mCherry: -27%; FMDV inh: -12%; HCMV antiviral: -1

What do the screens show for `COc1cccc(Nc2ccc(N3CCCCC3)cc2)c1OC`?
FMDV inh: 26%; HCMV antiviral: -99*

Results for CCCS(=O)(=O)N1CCN=C1SCc1cccnc1 ?
VACV Venus inh: -10%; Vaccinia mCherry: -5%; FMDV inh: 10%; HCV inh: 5%; FBPA Giardia inh: 0%; HCMV antiviral: -62*

Results for Cc1ccc(OCCCCn2c(CCNC(=O)C3CCCCC3)nc3ccccc32)cc1 ?
VACV Venus inh: -18%; Vaccinia mCherry: -22%

What do the screens show for `CC(NC(=O)c1ccco1)C(c1cccs1)N1CCN(c2ccc(F)cc2)CC1` (stereo not drawn)?
VACV Venus inh: -17%; Vaccinia mCherry: -8%; HCV inh: 10µM*; FBPA Giardia inh: inconclusive; HCMV antiviral: inconclusive

How did CC1CCCC(NC(=O)COC(=O)c2ccc(N(C)C)cc2)C1C (stereo not drawn) do in these assays?
FMDV inh: -3%; HCV inh: 2.8µM*; FBPA Giardia inh: 3%; HCMV antiviral: 4

What do the screens show for `CC(=O)OC[C@H]1O[C@@H](O/N=C\[C@@H](C)[C@H](OCc2ccccc2)C(C)C)[C@H](OC(C)=O)[C@@H](OC(C)=O)[C@H]1OC(C)=O`?
FBPA Giardia inh: -2%[12.9 µM]

Results for COc1ccc(C(=O)C[n+]2ccc3c(c2)nc(-c2ccccc2)n3C)cc1 ?
VACV Venus inh: -4%; Vaccinia mCherry: inactive; FMDV inh: -27%; HCV inh: 1%; FBPA Giardia inh: 7%; HCMV antiviral: -91*

What do the screens show for `CCCCOc1ccccc1NC(=O)c1ccco1`?
VACV Venus inh: -17%; FMDV inh: -6%; HCV inh: inconclusive; FBPA Giardia inh: -1%; HCMV antiviral: -4

What do the screens show for `Oc1ccc(-c2nc(-c3ccccc3)c(-c3ccc(Br)cc3)[nH]2)cc1`?
VACV Venus inh: inconclusive; Vaccinia mCherry: inconclusive; FMDV inh: -10%; HCMV antiviral: -63*

Results for COc1ccc(CCNC(=O)CCS(=O)(=O)c2ccc3c(c2)NC(=O)C(C)S3)cc1OC (stereo not drawn) ?
FMDV inh: -15%; HCV inh: 1%; FBPA Giardia inh: -10%; HCMV antiviral: -31

What do the screens show for `Cc1ccn2c(=O)c(C(=O)NC(C)c3ccccc3)c(O)nc2c1` (stereo not drawn)?
VACV Venus inh: -26%; Vaccinia mCherry: -14%; FMDV inh: -2%; HCMV antiviral: -70*

What do the screens show for `COc1cc(NC(=O)C2CC(c3cccc(Br)c3)=NO2)cc(OC)c1OC` (stereo not drawn)?
VACV Venus inh: -27%; Vaccinia mCherry: inconclusive; FMDV inh: -19%; HCV inh: -21%; FBPA Giardia inh: 0%; HCMV antiviral: 15

How did Nc1ncnc2c1ncn2[C@@H]1O[C@H](COP(=O)(O)OP(=O)(O)OP(=O)(O)O)[C@@H](O)[C@H]1O do in these assays?
VACV Venus inh: -9%; Vaccinia mCherry: -10%; FMDV inh: -16%; HCV inh: 0.56µM*

Results for O=C(/C(=C/c1ccccc1)n1cncn1)c1ccc(Cl)cc1Cl ?
VACV Venus inh: -23%; Vaccinia mCherry: -13%; FMDV inh: -21%; HCV inh: 18%; FBPA Giardia inh: 6%; HCMV antiviral: 27

Results for COC(=O)Cn1cc(/C=N/NC(=O)COc2cccc3cccnc23)c2ccccc21 ?
VACV Venus inh: -2%; Vaccinia mCherry: 2%; FMDV inh: -14%; HCV inh: 2%; FBPA Giardia inh: 10%; HCMV antiviral: -70*

How did O=C(Nc1ccc([N+](=O)[O-])cc1)c1ccc(Cn2cc([N+](=O)[O-])cn2)cc1 do in these assays?
FMDV inh: inconclusive; HCV inh: inconclusive; FBPA Giardia inh: -3%; HCMV antiviral: -68*

How did O=C(N/N=C/c1cc(Cl)ccc1O)c1ccc(Br)cc1 do in these assays?
VACV Venus inh: inconclusive; Vaccinia mCherry: 3.2µM*; FMDV inh: 6%; HCV inh: 3.2µM*; FBPA Giardia inh: -17%; HCMV antiviral: -102*

Results for Cc1ccc(-n2nnc(-c3nc(-c4cccs4)no3)c2N)c(C)c1 ?
VACV Venus inh: -4%[7.34 µM]; Vaccinia mCherry: -8%[7.34 µM]; FMDV inh: 24%; HCMV antiviral: 0

How did O=C(Nc1cccc(NC(=O)c2ccc(Cl)cc2Cl)c1)c1cccnc1 do in these assays?
VACV Venus inh: -24%; Vaccinia mCherry: -19%; FMDV inh: inconclusive; HCV inh: 32µM*; FBPA Giardia inh: 4%; HCMV antiviral: 20

How did COCCNC(=O)C1CCC(Cn2c(=S)[nH]c3ccccc3c2=O)CC1 (stereo not drawn) do in these assays?
FMDV inh: 16%; HCV inh: -24%; FBPA Giardia inh: -9%; HCMV antiviral: 2

What do the screens show for `Cc1[nH]cnc1C(=O)N/N=C/c1ccc([N+](=O)[O-])s1`?
VACV Venus inh: inconclusive; Vaccinia mCherry: -23%; FMDV inh: -1%; HCV inh: inconclusive; FBPA Giardia inh: 8%; HCMV antiviral: -90*

How did COC(=O)c1cc(OC(C)C)ccc1NC(=O)[C@@]1(Sc2ccc(OC)cc2)CC(=O)N[C@@H]1c1ccc(OC)cc1 do in these assays?
HCMV antiviral: -39

How did COc1ccccc1N1CCN(C2CC(=O)N(c3cccc(Cl)c3)C2=O)CC1 (stereo not drawn) do in these assays?
FMDV inh: -17%; HCV inh: inconclusive; FBPA Giardia inh: -18%; HCMV antiviral: 8
